We go through 39 molecules from ChEMBL document CHEMBL3433997, “St. Jude Leishmania screening dataset” (2016).

Values joined by “and” are separate entries in the source; they are usually repeats but may differ in a detail not shown here. Equal entries are not always repeated.

In general, inhibition refers to the relative decrease from the control value, in per cent.

The first assay addresses Hexose transporter 1 (Plasmodium falciparum) (UniProt O97467). Kind of assay: ST_JUDE_LEISH: Cytotoxicity at 2uM final concentration against transgenic Leishmania Mexicana promastigotes LmPfHT that are glucose transport deficient and complemented with the Plasmodium falciparum hexose transporter. Activity is measured by DNA content using SYBR green in vitro. The class given is functional.
With `CN1CC=C(c2c[nH]c3ccc(C(=O)c4nccs4)cc23)CC1`, the inhibition is -1.47%.
As for `NCc1ccc(-c2ccccc2CN(C(=O)Nc2ccccc2)C2CCN(Cc3ccccc3)CC2)cc1`, the inhibition is 1.83%.
Take `COc1ccc(OC)c(CNCC(O)c2cc(C(F)(F)F)cc(C(F)(F)F)c2)c1` (stereo not drawn): the inhibition turned out to be 6.21%.
Take `O=c1n[n+](C2CCCCC2)[n-]o1`: the inhibition is -0.13%.
On to `COC(=O)c1sccc1NC(=S)NC1CCC(CN2CCC(c3c[nH]c4ccccc34)CC2)CC1` (stereo not drawn), for which the inhibition was 3.81% and 3.47%.
Still for that read-out and setting: for `O=C(/C=C/c1ccc(Cl)c(Cl)c1)NCCC1CCC(N2CCC(c3c[nH]c4ccccc34)CC2)CC1` (stereo not drawn) the value was 7.76%; for `CN(c1cc(NC(=O)c2ccc(F)cc2)ccn1)C1CCN(Cc2cccc(C#N)c2)CC1`, -2.19%; for `CS(=O)(=O)Nc1ccc2[nH]cc(C3CCN(CC4CCN(C(=O)/C=C/c5ccc(Cl)c(Cl)c5)CC4)CC3)c2c1`, 3.49%.
Consider `C=C[C@H]1CN2CC[C@H]1C[C@H]2[C@H](OS(=O)(=O)O)c1ccnc2ccccc12`, for which the inhibition was 8.07%.
`CNCCCCCCOc1ccc(CC(C)NCC(O)c2cccc(C(F)(F)F)c2)cc1` (stereo not drawn): the inhibition was determined as 2.66%.
On the same count and under the same terms, the result for `CCN1CCC2(c3cccc(OC)c3)Cc3nc4ccccc4c(-c4ccccc4)c3CC2C1` (stereo not drawn) reads 1.3%.
For `CC[C@H]1CN2CC[C@@H]1C[C@H]2[C@H](O)c1cc(-c2ccc(F)cc2)nc2ccc(O)cc12`, the inhibition came to 0.53%.
In the case of `Cc1cc(N)nc2cc(CNCCc3ccccc3Br)ccc12`, the inhibition is 0.02%.
The same measure, in the same setting: for `O=C(CSc1ccc(Cl)cc1)NC1CCC(CN2CCC(c3c[nH]c4ccccc34)CC2)CC1` (stereo not drawn) the value was 1.76%.
Take `Cc1[nH]c2ccccc2c1C1=CCN(CCCCCNC(=O)/C=C/c2ccc(Cl)c(Cl)c2)CC1`: the inhibition came to 5.72%.
As to `O=C(/C=C/c1ccc(Cl)c(Cl)c1)NCCCCCN1C2CCC1CC(c1c[nH]c3ccccc13)C2` (stereo not drawn), the inhibition was determined as 1.9%.
As for `Cc1c(C)c2c(c(C)c1O)CC[C@](C)(C(=O)N1CCC(CN3CCC(c4c[nH]c5ccccc45)CC3)CC1)O2`, the inhibition was determined as 4.94%.
Regarding `CCCCCc1cc(O)c2c(c1)OC(C)(C)CC2C1=CCN(Cc2cccnc2)CC1` (stereo not drawn), the inhibition is 1.05%.
`CCCCCCC(C)(C)c1cc(O)c2c(c1)OC(C)(C)c1ccncc1-2`: the inhibition was 0.83%.
On to `CCN(CC)CCOC(=O)C(OC)(c1ccccc1)c1ccccc1`, for which the inhibition came to 3%.
`COC(=O)c1ccc(CC(C)NCC(O)c2ccc(F)c(Cl)c2)cc1` (stereo not drawn): the inhibition stood at 0.78%.
Take `COCCNCc1cccc(-c2ccc(CN(C(=O)NC3CCCCC3)C3CCN(Cc4ccccc4)CC3)cc2)c1`: the inhibition worked out at 3.57%.
In the case of `O=C(/C=C/c1c(Cl)cccc1Cl)NC1CCC(CN2C3CCC2CC(c2c[nH]c4ccccc24)C3)CC1` (stereo not drawn), the inhibition came to 1.89%.
For the molecule `CC[C@H]1CN2CC[C@@H]1C[C@H]2[C@H](O)c1ccnc2ccc(OC)cc12`, the inhibition amounted to 0.55%.
With `CC[C@H]1CN2CC[C@@H]1C[C@H]2[C@H](O)c1cc(-c2cc(Cl)cc(Cl)c2)nc2ccc(OC)cc12`, the inhibition amounted to 2.24%.
For `CCC1(C)CC(CCNCc2ccccc2O)(c2ccc(C)cc2)CCO1` (stereo not drawn), the inhibition is -2.9%.
Still for that read-out and setting: for `CCOc1ccc(Br)cc1/C=C/C(=O)Nc1ccc2c(c1)C1CCC2N1C` (stereo not drawn) the value was 0.43%; for `CC[C@H]1CN2CC[C@H]1C[C@H]2[C@H](O)c1cc(-c2ccc(Cl)c(Cl)c2)nc2ccc(OC)cc12`, 9.65%; for `CC[C@H]1CN2CC[C@H]1C[C@@H]2[C@@H](OC(=O)c1ccc(Cl)cc1)c1ccnc2ccc(OC)cc12`, 0.13%.
As for `CO/C(=C\C=C\c1cc2cc(Cl)c(Cl)cc2[nH]1)C(=O)N[C@H]1CN2CCC1CC2`, the inhibition was -0.23%.
Take `CC(Cc1ccc(Oc2ccc(Cl)cc2)cc1)NCC(O)c1cccc(Cl)c1` (stereo not drawn): the inhibition was -2.38%.
For `CN1CC[C@H](N(Cc2ccccc2F)c2ccc(C#N)c(Cl)c2)C1`, the inhibition stood at 3.02%.
For `CNC(=O)c1ccc2[nH]cc(C3CCN(CC4CCC(NC(=O)/C=C/c5ccc(Cl)c(Cl)c5)CC4)CC3)c2c1` (stereo not drawn), the inhibition was determined as 7.99%.
Consider `COCCSc1ccc(CC(C)NCC(O)c2cccc(Cl)c2)cc1` (stereo not drawn), for which the inhibition turned out to be 0.25%.
As to `C=C[C@H]1CN2CC[C@@H]1C[C@H]2[C@H](O)c1cc(-c2ccc(F)cc2)nc2ccc(OC)cc12`, the inhibition came out at 4.6%.
Consider `CC[C@H]1CN2CC[C@H]1C[C@H]2[C@H](O)c1cc(N2CCCC(CO)C2)nc2ccc(OC)cc12` (stereo partly drawn), for which the inhibition was determined as 1.73%.
In the case of `COc1ccc(CCNCc2ccc3nc(N)c(C)cc3c2)cc1`, the inhibition amounted to 2.14%.
Regarding `CN(C(=O)OCc1ccccc1)C1CCC(CCN2CCC3(CC2)C(=O)NCN3c2cccc(C(F)(F)F)c2)(c2ccccc2)CC1` (stereo not drawn), the inhibition was determined as 1.12%.
For `O=C1Nc2cccc3c2C1(CCCCN1CC=C(c2c[nH]c4ncccc24)CC1)CCC3` (stereo not drawn), the inhibition worked out at 4.08%.

The next assay concerns the target Glucose transporter (Leishmania mexicana) (UniProt O61059). The experiment in a line: ST_JUDE_LEISH: Cytotoxicity at 2uM final concentration against transgenic Leishmania Mexicana promastigotes LmGT2 that are glucose transport deficient and complemented with the L. Mexicana glucose transporter 2. Activity is measured by DNA content using SYBR green in vitro. Format: functional.
`CN1CC=C(c2c[nH]c3ccc(C(=O)c4nccs4)cc23)CC1`: the inhibition was -1.62%.
`NCc1ccc(-c2ccccc2CN(C(=O)Nc2ccccc2)C2CCN(Cc3ccccc3)CC2)cc1`: the inhibition was -3.48%.
On to `COc1ccc(OC)c(CNCC(O)c2cc(C(F)(F)F)cc(C(F)(F)F)c2)c1` (stereo not drawn), for which the inhibition is 3.49%.
On the same count and under the same terms, the result for `O=c1n[n+](C2CCCCC2)[n-]o1` reads -0.34%; that for `COC(=O)c1sccc1NC(=S)NC1CCC(CN2CCC(c3c[nH]c4ccccc34)CC2)CC1` (stereo not drawn), 0.42% and 1.38%; that for `O=C(/C=C/c1ccc(Cl)c(Cl)c1)NCCC1CCC(N2CCC(c3c[nH]c4ccccc34)CC2)CC1` (stereo not drawn), 4.25%.
On to `CN(c1cc(NC(=O)c2ccc(F)cc2)ccn1)C1CCN(Cc2cccc(C#N)c2)CC1`, for which the inhibition stood at 5.14%.
Turning to `CS(=O)(=O)Nc1ccc2[nH]cc(C3CCN(CC4CCN(C(=O)/C=C/c5ccc(Cl)c(Cl)c5)CC4)CC3)c2c1`, the inhibition stood at 4.09%.
Turning to `C=C[C@H]1CN2CC[C@H]1C[C@H]2[C@H](OS(=O)(=O)O)c1ccnc2ccccc12`, the inhibition was 9.07%.
On to `CNCCCCCCOc1ccc(CC(C)NCC(O)c2cccc(C(F)(F)F)c2)cc1` (stereo not drawn), for which the inhibition is 1.22%.
For `CCN1CCC2(c3cccc(OC)c3)Cc3nc4ccccc4c(-c4ccccc4)c3CC2C1` (stereo not drawn), the inhibition was determined as 2.12%.
Same read-out and setting: for `CC[C@H]1CN2CC[C@@H]1C[C@H]2[C@H](O)c1cc(-c2ccc(F)cc2)nc2ccc(O)cc12` the value was -0.19%.
Take `Cc1cc(N)nc2cc(CNCCc3ccccc3Br)ccc12`: the inhibition is -0.67%.
On the same count and under the same terms, the result for `O=C(CSc1ccc(Cl)cc1)NC1CCC(CN2CCC(c3c[nH]c4ccccc34)CC2)CC1` (stereo not drawn) reads 2.72%; that for `Cc1[nH]c2ccccc2c1C1=CCN(CCCCCNC(=O)/C=C/c2ccc(Cl)c(Cl)c2)CC1`, 5.48%.
On the same count and under the same terms, the result for `O=C(/C=C/c1ccc(Cl)c(Cl)c1)NCCCCCN1C2CCC1CC(c1c[nH]c3ccccc13)C2` (stereo not drawn) reads 2.33%; that for `Cc1c(C)c2c(c(C)c1O)CC[C@](C)(C(=O)N1CCC(CN3CCC(c4c[nH]c5ccccc45)CC3)CC1)O2`, 0.9%.
Take `CCCCCc1cc(O)c2c(c1)OC(C)(C)CC2C1=CCN(Cc2cccnc2)CC1` (stereo not drawn): the inhibition stood at 0.25%.
`CCCCCCC(C)(C)c1cc(O)c2c(c1)OC(C)(C)c1ccncc1-2`: the inhibition came to 3.15%.
Regarding `CCN(CC)CCOC(=O)C(OC)(c1ccccc1)c1ccccc1`, the inhibition was 1.83%.
On to `COC(=O)c1ccc(CC(C)NCC(O)c2ccc(F)c(Cl)c2)cc1` (stereo not drawn), for which the inhibition was determined as 2.31%.
Regarding `COCCNCc1cccc(-c2ccc(CN(C(=O)NC3CCCCC3)C3CCN(Cc4ccccc4)CC3)cc2)c1`, the inhibition turned out to be 2.09%.
On to `O=C(/C=C/c1c(Cl)cccc1Cl)NC1CCC(CN2C3CCC2CC(c2c[nH]c4ccccc24)C3)CC1` (stereo not drawn), for which the inhibition is -0.2%.
In the case of `CC[C@H]1CN2CC[C@@H]1C[C@H]2[C@H](O)c1ccnc2ccc(OC)cc12`, the inhibition turned out to be 3.26%.
Take `CC[C@H]1CN2CC[C@@H]1C[C@H]2[C@H](O)c1cc(-c2cc(Cl)cc(Cl)c2)nc2ccc(OC)cc12`: the inhibition worked out at 1%.
Turning to `CCC1(C)CC(CCNCc2ccccc2O)(c2ccc(C)cc2)CCO1` (stereo not drawn), the inhibition was -0.15%.
The same measure, in the same setting: for `CCOc1ccc(Br)cc1/C=C/C(=O)Nc1ccc2c(c1)C1CCC2N1C` (stereo not drawn) the value was 3.45%; for `CC[C@H]1CN2CC[C@H]1C[C@H]2[C@H](O)c1cc(-c2ccc(Cl)c(Cl)c2)nc2ccc(OC)cc12`, 9.4%; for `CC[C@H]1CN2CC[C@H]1C[C@@H]2[C@@H](OC(=O)c1ccc(Cl)cc1)c1ccnc2ccc(OC)cc12`, -1.41%.
As to `CO/C(=C\C=C\c1cc2cc(Cl)c(Cl)cc2[nH]1)C(=O)N[C@H]1CN2CCC1CC2`, the inhibition was -0.34%.
Still for that read-out and setting: for `CC(Cc1ccc(Oc2ccc(Cl)cc2)cc1)NCC(O)c1cccc(Cl)c1` (stereo not drawn) the value was -1.74%; for `CN1CC[C@H](N(Cc2ccccc2F)c2ccc(C#N)c(Cl)c2)C1`, 4.63%; for `CNC(=O)c1ccc2[nH]cc(C3CCN(CC4CCC(NC(=O)/C=C/c5ccc(Cl)c(Cl)c5)CC4)CC3)c2c1` (stereo not drawn), 4.82%.
As to `COCCSc1ccc(CC(C)NCC(O)c2cccc(Cl)c2)cc1` (stereo not drawn), the inhibition was determined as 0.74%.
Regarding `C=C[C@H]1CN2CC[C@@H]1C[C@H]2[C@H](O)c1cc(-c2ccc(F)cc2)nc2ccc(OC)cc12`, the inhibition was found to be 3.68%.
As to `CC[C@H]1CN2CC[C@H]1C[C@H]2[C@H](O)c1cc(N2CCCC(CO)C2)nc2ccc(OC)cc12` (stereo partly drawn), the inhibition turned out to be 0.11%.
Turning to `COc1ccc(CCNCc2ccc3nc(N)c(C)cc3c2)cc1`, the inhibition is 3.68%.
As to `CN(C(=O)OCc1ccccc1)C1CCC(CCN2CCC3(CC2)C(=O)NCN3c2cccc(C(F)(F)F)c2)(c2ccccc2)CC1` (stereo not drawn), the inhibition was determined as 2.55%.
On to `O=C1Nc2cccc3c2C1(CCCCN1CC=C(c2c[nH]c4ncccc24)CC1)CCC3` (stereo not drawn), for which the inhibition worked out at 3.96%.
